{"source": "ChEMBL document CHEMBL3988442", "about": "“University of Dundee, Small-Polar-MMV Screening Library” (2021)", "note": "Screen size: about 48,000 compounds; about 13,000 (27%) showed an effect of 50% or more. Some of the results follow."}
{"test_system": "Wolbachia pipientis", "assay": "Anti-Wolbachia Cell-Based Screen", "assay_type": "functional", "parameters": "scale not given: in the data most compounds retested in dose-response had high values", "details": "5 µM", "units": {"Percent Effect": "%"}}
{"smiles": "Cn1ccc(C(=O)N2CCN(c3cc(C#N)ccn3)CC2)cc1=O", "Percent Effect": 6.84}
{"smiles": "COC(=O)CN1CC(c2nc(Cc3ccccc3)no2)C1.O=C(O)C(=O)O", "Percent Effect": -2.345}
{"smiles": "Cc1ccc(OCCN(C)Cc2ccc(S(=O)(=O)N(C)C)o2)cc1", "Percent Effect": 101.9}
{"smiles": "Cc1ccc(CNCc2cc(Br)c3c(c2)OCO3)cc1", "Percent Effect": -32.56}
{"smiles": "COc1ccccc1OC1(C(=O)O)CCN(c2cc(C)nc(C)c2)CC1", "Percent Effect": -31.32}
{"smiles": "Cc1ncsc1CN1CCn2c(COCC3CC3)cnc2C1C.O=C(O)C(F)(F)F", "note": "(stereo not drawn)", "Percent Effect": 6.232}
{"smiles": "COc1ccc(C2=CCN(C(=O)C3CC(=O)N(C4CC4)C3)CC2)cc1", "note": "(stereo not drawn)", "Percent Effect": -2.251}
{"smiles": "O=C(c1cccs1)N1CC[C@H]2[C@@H]1CCC(=O)N2c1cccnc1", "Percent Effect": -2.771}
{"smiles": "CCn1ncnc1C(C)NC(=O)C1CCN(C(=O)COC)CC1", "note": "(stereo not drawn)", "Percent Effect": 0.6867}
{"smiles": "COCc1noc(-c2nn(-c3ccc(F)cc3)c3c2CCC3)n1", "Percent Effect": -5.396}
{"smiles": "CCC(=O)Nc1cccc(C(=O)NCCC2=CSC3=NCCCN23)c1", "Percent Effect": 108.7}
{"smiles": "CC1(C)CN(C(=O)c2cnc(CN3CCCC3)s2)CC[C@]1(C)O", "Percent Effect": -20.27}
{"smiles": "CC(C)N(Cc1ccccc1)Cc1csc(-c2ncccn2)n1", "Percent Effect": -35.25}
{"smiles": "CCc1nnc(CNCC2CCCN2c2cccnn2)o1", "note": "(stereo not drawn)", "Percent Effect": 6.974}
{"smiles": "Cc1ccc(CN2CC[C@@H]3[C@@H](CO[C@H]3CN(C)C)C2)o1.O=C(O)C(F)(F)F.O=C(O)C(F)(F)F", "Percent Effect": -16.8}
{"smiles": "CC1(C)OCC2(CO1)CN(S(=O)(=O)c1ccc(Cl)s1)C2", "Percent Effect": -3.142}
{"smiles": "O=C(CCc1nc(Cl)n[nH]1)N1CCC2(CCCNC2=O)C1", "note": "(stereo not drawn)", "Percent Effect": 7.017}
{"smiles": "COc1ccccc1OC1CCN(c2nc(N)nc3[nH]cnc23)CC1", "Percent Effect": -23.58}
{"smiles": "Cn1cc(CN(CC2(O)CCNC2)C2CCCCC2)cn1", "note": "(stereo not drawn)", "Percent Effect": 118.9}
{"smiles": "COCCN1CCN(Cc2cccc(C(N)=O)c2)CC1C", "note": "(stereo not drawn)", "Percent Effect": 5.406}
{"smiles": "CS(=O)(=O)NCC1CCN(Cc2cc3ccccc3[nH]c2=O)C1", "note": "(stereo not drawn)", "Percent Effect": 5.413}
{"smiles": "CCCS(=O)(=O)NC(=O)c1cc(C)n(-c2ccccc2)n1", "Percent Effect": 6.254}
{"smiles": "c1cc(C2CCN(Cc3ccc4c(c3)OCO4)CC2)ccn1", "Percent Effect": 106.9}
{"smiles": "COCCn1ccnc1C1CCN(c2cccc(C(=O)O)n2)CC1", "Percent Effect": -10.3}
{"smiles": "CC(C)Nc1nc2c(s1)C(=O)CN(CC1CC1)C2", "Percent Effect": 101.7}
{"smiles": "CN(C)c1ncc(-c2cc(C(=O)NCCC#N)n(CC3CC3)c2)cn1.O=C(O)C(F)(F)F", "Percent Effect": 101.1}
{"smiles": "O=C(O)C(F)(F)F.O=C([C@@H]1COC[C@H]2CN(C3CCOCC3)C[C@H]21)N1CCCCO1", "Percent Effect": -37.74}
{"smiles": "CN(C)c1cc(CNC(=O)c2cn(-c3ccc(F)cc3)nn2)ccn1", "Percent Effect": -3.053}
{"smiles": "Cc1noc([C@H]2C[C@H]3OCC[C@H]3N(S(C)(=O)=O)C2)n1", "Percent Effect": 101.7}
{"smiles": "CCC(C)Oc1ccc(CNCCc2c[nH]cn2)cc1Cl", "note": "(stereo not drawn)", "Percent Effect": 95.83}
{"smiles": "c1cc(-c2ccc(CN3CCCC4(CCNC4)C3)s2)[nH]n1", "note": "(stereo not drawn)", "Percent Effect": 24.12}
{"smiles": "Cc1n[nH]c(C)c1CNc1ccc(-c2nc(C3CC3)no2)cn1", "Percent Effect": 9.439}
{"smiles": "Cc1ccc(-c2[nH][nH]c(=O)c2CCN)cc1", "Percent Effect": 116.2}
{"smiles": "COc1ccc(S(=O)(=O)N2C[C@@H]3CN(C)CCO[C@@H]3C2)cc1", "Percent Effect": 104.2}
{"smiles": "Cc1ccc(CN2CCC3(CC2)CCN(Cc2ccco2)CC3)cc1.O=C(O)C(F)(F)F.O=C(O)C(F)(F)F", "Percent Effect": 0.5302}
{"smiles": "Fc1ccc(CN2CCCC2Cn2cccn2)c2ncccc12", "note": "(stereo not drawn)", "Percent Effect": -3.711}
{"smiles": "CN1CCCN(C(=O)c2cccc(S(=O)(=O)NCC3(C)COC3)c2)CC1", "Percent Effect": -12.18}
{"smiles": "Cc1ccc(-c2nc(CN3CCN(S(=O)(=O)N(C)C)CC3)cs2)o1", "Percent Effect": 2.093}
{"smiles": "Cc1csc(C(Cc2ccsc2)NC(=O)CN(C)Cc2ccccn2)n1.Cl", "note": "(stereo not drawn)", "Percent Effect": 143}
{"smiles": "CCn1cnnc1C1CCN(C(=O)COc2ccccc2OC)CC1", "Percent Effect": 7.042}
{"smiles": "CCOc1cc(CNc2cc(-c3nc(C)no3)ccn2)ccc1OC", "Percent Effect": -0.8232}
{"smiles": "CC(C)c1nc(C2CCCN2CC(=O)N2CCNC2=O)no1", "note": "(stereo not drawn)", "Percent Effect": 0.9306}
{"smiles": "Cl.O=C(c1ccnc(C2CCNCC2)c1)N1CCCOCC1", "Percent Effect": 107.9}
{"smiles": "CN(C)c1ncnc2c1CCN(C(=O)CN1CCCCC1)C2", "Percent Effect": -9.788}
{"smiles": "Cc1cnn(CCCOc2ccc3c(c2)OCO3)c1", "Percent Effect": -11.3}
{"smiles": "COc1ccccc1NC(=O)CC(C)NCCc1sc(C)nc1C", "note": "(stereo not drawn)", "Percent Effect": -7.62}
{"smiles": "CC(C)N1CCO[C@H]2CN(C(=O)c3ccoc3)C[C@H]21.O=C(O)C(F)(F)F", "Percent Effect": -10.4}
{"smiles": "COc1ccc([C@@H]2CN(Cc3ccncc3)C[C@H]2c2cc[nH]n2)cc1.O=C(O)CC(O)(CC(=O)O)C(=O)O", "Percent Effect": 69.64}
{"smiles": "CC1CCN(S(=O)(=O)NC2CCCCNC2=O)CC1", "note": "(stereo not drawn)", "Percent Effect": 36.47}
{"smiles": "COc1cc(C)c(NC(=O)NCCn2cccc2)cc1OC", "Percent Effect": 2.296}
{"smiles": "Cn1cnc(S(=O)(=O)Nc2cc(C(N)=O)ccc2Cl)c1", "Percent Effect": -10.15}
{"smiles": "COc1cc(CNc2ccc(Cl)cc2)ccc1OCC(=O)O", "Percent Effect": 106}
{"smiles": "Cc1nc(C)n(CC2CCCN2Cc2cscn2)n1", "note": "(stereo not drawn)", "Percent Effect": -0.8371}
